In all, about 53,000 sequences went through this assay and about 3,700 (7%) were called active. Only a selection was taken, and actives are over-represented in it overall. A number with no mark means an inactive call.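 Rule for the calls: active = gene knockdowns whose robust z-score for IL-1 alpha signal is at least 2 or at most -2, so actives lie on both sides; inactive = the rest.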

The assay can be described thus: Components of the Cytosolic LPS Sensing Pathway: Gene Identification via Genome-wide siRNA Screen.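 Note: robust z of the log signal after scaling to non-targeting control siRNA wells of the plate.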 As to conditions: RAW264.7 macrophages, IL-1a HTRF, actives lie on both sides, screened at 100 nM (by protocol), cells primed 5 h with Pam3CSK4 first. Summed up:
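IL-1a HTRF of supernatants after 24 hour LipidA transfection of Pam3CSK4-primed (5 hours) RAW264.7 cells, 48h post-siRNA transfection (100 nM). Scores: percent of plate negative-control median, then log-based robust z-score.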
(In general: In TR-FRET formats the signal depends on donor and acceptor labels being close together.)
Take GGAGGAACCUAAUUGAAUGTT against Cmbl: the z-score is 0.183.

In the case of GGACUUAAAACAGAAAGCATT against Haus1, the z-score was -2.79 (active).

As to GGAUCAGUGCCUUUGGCUATT against Rhoc, the z-score is -1.75.

On to GCACCUUUGAAUGUGAAGUTT against Ccl2, for which the z-score is -0.408.

Regarding GGCCUGUAGUCAAUGGAAATT against Magi2, the z-score was -0.382.

As for GCAUUAUGUCAGUAGCUCATT against Snrpb, the z-score is -3.47 (active).

For GGCGAUAGACGAGUAUCAGTT against Aida, the z-score is 0.41.

Turning to GGAAGUUCAUCAUGAUAUCTT against Cxadr, the z-score was -0.108.

Take GGAAUCUCCACCAUACAGGTT against Vmn1r26: the z-score was -0.263.

Regarding GCUGACUUCACAUUUGGCUTT against Mms19, the z-score is -0.24.

With GGAAACCAGACUUUCCCUATT against Vmn1r43, the z-score was -0.18.

In the case of GGGCAAAGGGAGUGACAAATT against Skp2, the z-score is -1.95.

CCGAGUUUGGGAAUAACUUTT against Cacna1a: the z-score was 1.45.

Consider GCCUGGCUAGAAAUGUGGUTT against Fpr3, for which the z-score was 3.19 (active).

Turning to GCAUCCUUCACUCAAAUAUTT against Aspa, the z-score was 3.17 (active).

With GCGGUGAUGAGAGAAACCATT against Zfp617, the z-score was 0.872.

On to GCAUCAUCGUGGGAAACCUTT against Olfr1284, for which the z-score was 0.331.

Regarding GGAUGUCAUCAAUGCUAUGTT against Olfr1022, the z-score was -0.643.

Regarding GGAAGUCCACAUUGCUGGUTT against Slc2a9, the z-score was 1.85.

As to CCCUAAUUCUUAGGCCUUUTT against Bloc1s3, the z-score is -0.242.

On to GGAAAAUCCCUGUGUCCGATT against Spdye4a, for which the z-score was -1.34.

Take GGAGCACAAUAGUAAACUATT against Polr1a: the z-score was 2.78 (active).

With GGAAUCCUCUGAAUAACCUTT against Vmn1r172, the z-score is -1.14.

Regarding “GCGAACAUGUGUUUUACGUTT against H4c8”, the z-score is 1.14.

Regarding GGUGGAAAAUGGUUGGUUUTT against Mfap3, the z-score was -0.493.

As for “GCAUUUGGGCAACGAGAUGTT against Nr5a1”, the z-score was -1.3.

GGUUUGAAAUGAAACUUCATT against Nedd4l: the z-score is -0.0699.

Turning to GGACUUCAUGGGUCGCUUUTT against Gstm2, the z-score is -0.185.

As to GGCAAAGUAUAAAGAAGUATT against Gkap1, the z-score was 2.23 (active).

Consider GGAGCACAGGAAAAUAUAUTT against Mdm2, for which the z-score is 0.561.

Take GCUGCGUAGAACCAUAUGCTT against Cst9: the z-score is -0.802.

For UAAAUACUUACCAGCUGGATT against Olfr1306, the z-score was 1.06.

Regarding GCUAAAUUACACAUUGACCTT against Vcam1, the z-score is 0.226.

In the case of GGAUUUAUUGACCUCUUAATT against Sp8, the z-score is 2.41 (active).

Consider GGACUUUGUCAACCAUGUCTT against Fbxl5, for which the z-score was -0.0144.

For the sequence GGAAGGUCAAAGUCCUUUATT against Pitpnm2, the z-score was -0.685.

For the sequence GGUUAUCAUCUUGUGAAAATT against Srpk1, the z-score is -0.628.

As to GCGUGUUAGGAAAAACUCUTT against Pars2, the z-score was 1.36.

For the sequence GGCUGUGCAAGAUGUUCUATT against Gpr27, the z-score was 3.29 (active).

On to GCUGUUUUACCUUAAUCCCTT against Tnfsf18, for which the z-score is 0.601.

As to GCAUGCUGACACUUACUUUTT against Olfr878, the z-score is -0.872.

Take CCUUUUCAAGCUAACAACATT against Gba2: the z-score is -0.0808.

For the sequence GGAGCAACAGCCAAAUACCTT against Hmgb4, the z-score was 2.39 (active).

Turning to CCAAUUCGUGUUAAGGAACTT against Riox2, the z-score was 0.212.

For the sequence GGCCAGUGAGCAGCAUUAUTT against Krt222, the z-score was 0.787.

Turning to GGGCACAAAGAUAUGAAUATT against Lgals3bp, the z-score was 0.147.

For GGGAUCCUUAUUUCAUACUTT against Olfr868, the z-score is 1.16.

As to GGUUGUGACAAUGUGAUCCTT against Coro1a, the z-score is -2.22 (active).

Regarding GGUGACCUACAAGAUUUGUTT against Csdc2, the z-score is -0.801.

In the case of GAUCUUCCUGACAGUGGUGTT against Psors1c2, the z-score is -0.15.

In the case of GGUUUUACAUUCUGUGUUUTT against Spata9, the z-score is -0.898.

On to GGGUUCAUUUUUGGCUUUCTT against Serpina3m, for which the z-score is 0.0735.

As for GGUGAUGCGAUCUUCUUUATT against Anxa10, the z-score is 1.76.

Consider GCAGGCUAUGUUCUGGAAUTT against Zfp212, for which the z-score is 2.34 (active).

Consider GGAUUUCGGCUUUUUGAACTT against Bcas1, for which the z-score was 0.531.

Turning to GGAUGAAAGCAAAGACAAGTT against Zscan21, the z-score was 2.63 (active).

Take GCGGCUAAUUCGUUCUUUCTT against Atp8a1: the z-score was 0.708.

As for GGUACUGAUUACUCUGUAUTT against Mrps17, the z-score was -0.388.

As for GCAUCAUUAUCUUACCAACTT against Olfr826, the z-score was -0.994.

With GCCUAUUGUAGUGUUACAUTT against Cyp2c67, the z-score is -0.887.

As to GGUUCUGGAGCAAAUCCACTT against Styk1, the z-score was 2.37 (active).

For the sequence CCAGUUUGAUGGUAGACAATT against Tifa, the z-score was -1.38.

Take GGUACGACUUGGAAGAAAUTT against Rock2: the z-score was -0.415.

Turning to GGAUCGAGACAAGGCCAAATT against Fes, the z-score was 3.22 (active).

In the case of GGUUUGGCAGAAGUGCAUGTT against Npff, the z-score is -0.801.

As for GCCUUUUUACAGCUCAGGUTT against Zfp975, the z-score is -0.623.

Regarding GGUUUUUGAUAAUUGCCAUTT against Gcsh, the z-score was -1.98.

As for GGUUGUCAAGAAAUUACCCTT against Marchf10, the z-score was 2.14 (active).

For GCCUUCUUAAGCUCUGAGCTT against Dhrs13, the z-score is -2.97 (active).

The values are drawn from PubChem BioAssay AID1508600 (Functional Genomics Laboratory (NCATS/FGL), 2020).
